Inhibition data for 39 molecules are collected here from ChEMBL document CHEMBL4513146, “CO-ADD screening of Karazin Kharkiv National University (Ukraine) compounds”.

Results with a measured potency or affinity are listed apart.

This experiment deals with Candida albicans. The settings on record: Concentration 32 ug.mL-1; ASSAY_TEST Inhibition of Fungal Growth; detection method Absorption (OD530).
With `COc1ccc(C)cc1NC(=O)Cn1nc2ccc(SC(C)(C)C)nn2c1=O`, the Inhibition was found to be 3.1%.

`O=S(=O)(c1ccc2nncn2c1)N(Cc1cccc(Cl)c1)c1ccc2c(c1)OCO2`: the Inhibition was found to be 1.66%.

Take `COc1cccc(-n2ccn3c(SCC(=O)c4ccc(C)cc4C)nnc3c2=O)c1`: the Inhibition is listed as 4.51%.

For the molecule `Cc1cccc(Oc2nccn3c(=O)n(CC(=O)N4CCN(c5ccccc5F)CC4)nc23)c1C`, the Inhibition is given as 1.02%.

As for `CCCc1ccc(S(=O)(=O)Nc2ccc3nncn3n2)cc1`, the Inhibition came out at 1.65%.

As for `CSc1ccc(-c2noc(Cn3nc4ccc(-c5ccccc5)nn4c3=O)n2)cc1`, the Inhibition amounted to 17.1%.

As for `Cc1ccc(Cn2c(=O)c3ccc(C(=O)NC4CCCC4)cc3n3c(=O)n(CC#N)nc23)cc1`, the Inhibition stood at 2.86%.

Consider `CC(C)CCn1c(=O)c2sccc2n2c(=O)n(Cc3ccccc3Cl)nc12`, for which the Inhibition is given as -1.94%.

As for `CCOc1ccc(C(=O)CSc2nnc3c(=O)n(-c4cccc(OC)c4)ccn23)cc1`, the Inhibition was 7.56%.

With `Cc1cccc(C)c1NC(=O)Cn1nc2c(N3CCSCC3)nc3ccccc3n2c1=O`, the Inhibition is 2.93%.

In the case of `O=C(Cn1nc2c(SC3CCCCC3)nccn2c1=O)Nc1ccc(Cl)cc1F`, the Inhibition stood at 1.51%.

Turning to `O=c1c2nn(Cc3c(F)cccc3Cl)c(=O)n2ccn1-c1ccccc1`, the Inhibition came out at 1.25%.

On to `Cc1nnc2ccc(S(=O)(=O)N(Cc3ccccc3F)c3cccc(F)c3)cn12`, for which the Inhibition worked out at 10.13%.

Consider `COc1ccc(CN(c2ccc(C(C)C)cc2)S(=O)(=O)c2cccn3cnnc23)cc1`, for which the Inhibition came out at 1.9%.

With `Cc1cc(C)c(NC(=O)Cn2nc3c(Sc4ccccc4)nccn3c2=O)c(C)c1`, the Inhibition stood at 5.92%.

Take `Cc1cccc(N(Cc2ccc(F)cc2)S(=O)(=O)c2cccn3c(C)nnc23)c1`: the Inhibition came out at 3.26%.

For `CCc1nnc2c(S(=O)(=O)N(Cc3cccc(C)c3)c3ccc(Cl)cc3)cccn12`, the Inhibition was 0.59%.

For `Cc1cc(C)c(C(=O)CSc2nnc3c(=O)n(-c4ccc(F)c(F)c4)ccn23)cc1C`, the Inhibition was 5.94%.

As to `CCc1nnc2c(S(=O)(=O)N(Cc3ccccc3F)c3ccc(F)cc3)cccn12`, the Inhibition stood at 1.99%.

As to `COc1ccccc1Cn1c(=O)c2sccc2n2c(=O)n(Cc3c(F)cccc3Cl)nc12`, the Inhibition is listed as -2.27%.

For `COc1cccc(-n2ccn3c(SCC(=O)c4ccc(C)cc4)nnc3c2=O)c1`, the Inhibition is given as 3.43%.

Consider `COc1ccc(NC(=O)Cn2nc3ccc(Sc4ccccc4)nn3c2=O)cc1`, for which the Inhibition is on record as 3.37%.

As for `COc1ccccc1-n1ccn2c(SCC(=O)Nc3ccc(C)cc3Cl)nnc2c1=O`, the Inhibition amounted to 3.4%.

For `Cc1cccc(NC(=O)Cn2c(=O)c3nnc(C(C)C)n3c3ccccc32)c1`, the Inhibition is recorded as 0.3%.

As to `O=C(Cn1nc2c(N3CCOCC3)nc3ccccc3n2c1=O)NCc1ccccc1Cl`, the Inhibition is reported as 6.61%.

Turning to `CCc1ccccc1Sc1nccn2c(=O)n(CC(=O)Nc3cccc(Br)c3)nc12`, the Inhibition is reported as 2.9%.

For the molecule `CCCCn1c(=O)c2sccc2n2c(=O)n(CC(=O)c3ccc(OC)cc3)nc12`, the Inhibition is 4.16%.

On to `COCCCNC(=O)CSc1nnc2c(=O)n(Cc3ccccc3F)ccn12`, for which the Inhibition is 4.29%.

With `O=C(Cn1nc2c(Oc3ccccc3)nccn2c1=O)Nc1ccc(F)cc1Cl`, the Inhibition amounted to 0.77%.

Turning to `C=Cc1ccc(CN(c2ccc(C(C)C)cc2)S(=O)(=O)c2cccn3c(C)nnc23)cc1`, the Inhibition is reported as 1.49%.

Consider `COc1cccc(-n2ccn3c(SCC(=O)c4cc(C)ccc4C)nnc3c2=O)c1`, for which the Inhibition amounted to 5.19%.

As to `CCOc1ccc(C(=O)CSc2nnc3c(=O)n(-c4ccc(C)c(C)c4)ccn23)cc1`, the Inhibition is given as 10.64%.

On to `O=C(Cn1nc2ccc(SCc3ccc(Cl)cc3)nn2c1=O)Nc1cccc(F)c1`, for which the Inhibition was determined as 31.36%.

On to `O=c1c2nn(Cc3cccc(F)c3)c(=O)n2ccn1-c1ccccc1`, for which the Inhibition worked out at 1.62%.

Take `Cc1ccc(-n2ccn3c(SCC(=O)c4c[nH]c5ccccc45)nnc3c2=O)cc1C`: the Inhibition is recorded as 3.27%.

Turning to `CC(C)CCn1c(=O)c2ccc(C(=O)NC3CCCCC3)cc2n2c(=O)n(CC#N)nc12`, the Inhibition is on record as 4.75%.

Consider `Cc1nnc2c(SCC(=O)N3CCN(c4ccc(F)cc4)CC3)nc3ccccc3n12`, for which the Inhibition is 2.24%.

As to `O=c1n(Cc2cccc(Cl)c2)nc2ccc(-c3ccccc3)nn12`, the Inhibition was found to be 2.36%.

Turning to `CCc1cccc(C)c1NC(=O)Cn1nc2ccc(SCc3ccc(Cl)cc3)nn2c1=O`, the Inhibition amounted to 52.47%.

One may read the Inhibition as the drop in the measured response relative to a control, in per cent.
